Assay outcomes from PubChem BioAssay.
Peg3 promoter – Peg3 promoter-driven luciferase inhibitors, primary screen, cell-based, HeLa, luciferase luminescence; AID 588405, 2011; HeLa PEG-Prom luciferase reporter, overnight; 1.7% of 360,000 active; inhibition, % at 20 µM;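 active means inhibition of at least 50% at 20 µM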
KKLEB tox – cytotoxicity in KKLEB CF airway cells, primary screen, cytotoxicity control for CF NF-kB inhibitor project, cell-based, uHTS, fluorescence assay plates. activity change (cytotoxicity), % at 5 µM. AID 602141, 2011. KKLEB CF airway cells viability, ATPlite luminescence, overnight; hits give low values; cells stimulated with P. aeruginosa culture filtrate. 0.36% of 360,000 active;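 active means corrected activity change at or below -50% at 5 µM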
Shn3 inh set2 – reduction of Shn3 3'UTR firefly luciferase signal, primary screen, Schnurri-3 inhibitor project, cell-based, Clone20 osteoblasts, set 2. AID 588674, 2011. inhibition, % at 12.5 µM. Clone20 osteoblast Shn3 3'UTR firefly luciferase, 24 h. 0.52% of 360,000 active;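 active means mean inhibition of at least 75% with every replicate also reaching 75%; inconclusive means mean inhibition at least 75% but some replicate below; inactive means mean inhibition below 75%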;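 further: 0% = median of neutral control wells and 100% = pilot-screen positive control compound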
TRPM1 prom inh – inhibitors of MITF-dependent TRPM1 promoter reporter, primary screen, cell-based, SK-MEL-5, single point, luciferase | inhibition, % at 12.5 µM | 0.83% of 330,000 active | SK-MEL-5 TRPM1 promoter luciferase, 24 h;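 active means mean inhibition across replicates of 60% or more, whatever share of single replicates reaches that level; inconclusive means some that reach 60%, reason not given; inactive means mean inhibition across replicates below 60%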
CF NFkB inh – inhibitors of PAF-induced NF-kB signaling, primary screen, cell-based, GFP fluorescence, uHTS; 0.86% of 360,000 active; KKLEB NF-kB-GFP reporter, GFP fluorescence overnight; inhibition, % at 5 µM;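 active means at least 50% inhibition at 5 µM, scaled per plate between neutral and stimulator controls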;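 further: PAF is a Pseudomonas aeruginosa culture filtrate used as stimulus; plate controls were PAF-stimulated DMSO wells for no effect and unstimulated DMSO wells for full effect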
HIF-2a block – HIF-2a reporter inhibitors, primary screen, luminescence, 786-0 RCC cells; 786-0 RCC cells HIF-2a reporter, luciferase luminescence, overnight; inhibition, % at 18.8 µM; 0.72% of 360,000 active;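 active means inhibition of the luminescence signal of 40% or more relative to plate controls, in a single-dose primary screen at 18.75 µM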
Mdm2-MdmX confirm – retested Mdm2-MdmX interaction blockers, confirmation, cell-based, luminescence, single concentration, set 2 | shares compounds with HIF-2a block | SaOS-2 split-luciferase Mdm2/MdmX complementation | inhibition, % at 8 µM | 99% of 740 active;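 active means mean inhibition of the luminescence signal across two replicates at or above 26 percent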
Target sequence (O15151 whole entry, looked up): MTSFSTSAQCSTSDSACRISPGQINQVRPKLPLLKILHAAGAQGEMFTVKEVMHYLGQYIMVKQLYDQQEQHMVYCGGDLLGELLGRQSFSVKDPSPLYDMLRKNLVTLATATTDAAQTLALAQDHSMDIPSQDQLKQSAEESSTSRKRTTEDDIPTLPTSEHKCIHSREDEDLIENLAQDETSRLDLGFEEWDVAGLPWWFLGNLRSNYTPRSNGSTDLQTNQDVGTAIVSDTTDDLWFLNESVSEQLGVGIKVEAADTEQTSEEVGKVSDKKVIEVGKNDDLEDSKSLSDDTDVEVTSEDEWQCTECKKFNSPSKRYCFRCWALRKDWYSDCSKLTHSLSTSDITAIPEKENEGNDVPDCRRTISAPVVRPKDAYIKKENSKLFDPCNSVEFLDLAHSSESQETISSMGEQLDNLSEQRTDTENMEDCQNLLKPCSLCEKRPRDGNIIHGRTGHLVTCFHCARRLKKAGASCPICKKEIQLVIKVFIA
Target sequence (Q00987 whole entry, looked up): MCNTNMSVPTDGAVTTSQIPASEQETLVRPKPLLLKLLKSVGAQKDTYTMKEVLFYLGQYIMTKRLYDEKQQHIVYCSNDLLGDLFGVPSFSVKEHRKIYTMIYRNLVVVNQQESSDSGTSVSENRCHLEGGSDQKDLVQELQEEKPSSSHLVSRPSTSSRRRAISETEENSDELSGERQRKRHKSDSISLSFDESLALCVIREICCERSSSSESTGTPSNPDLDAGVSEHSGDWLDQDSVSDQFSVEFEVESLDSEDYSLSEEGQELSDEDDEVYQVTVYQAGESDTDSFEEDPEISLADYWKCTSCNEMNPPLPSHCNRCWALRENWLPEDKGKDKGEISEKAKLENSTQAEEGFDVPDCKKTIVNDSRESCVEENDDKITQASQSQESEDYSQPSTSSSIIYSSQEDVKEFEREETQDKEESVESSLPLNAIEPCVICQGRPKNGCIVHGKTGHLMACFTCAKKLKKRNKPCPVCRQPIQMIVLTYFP
HIF-2a conf – HIF-2a reporter inhibitor retest, confirmation, luminescence, 786-0 RCC cells | shares compounds with HIF-2a block | HIF-2a luciferase reporter luminescence, overnight | inhibition, % at 18.8 µM | 56% of 1,800 active | AID 651580, 2012;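 active means mean inhibition across four replicates of at least 40 percent at the single tested concentration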
HIF-1a counter – HIF-1a luciferase reporter signal reduction – MiaPaCa-2 cells, single concentration, counter-screen for HIF-2a inhibitor project, confirmation | shares compounds with HIF-2a block | MiaPaCa-2 HIF-1a luciferase reporter, desferoxamine, overnight | inhibition, % at 18.8 µM | 72% of 1,800 active;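 active means mean inhibition of the reporter signal across four replicates at the single tested dose of 50% or more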
An asterisk follows results filed as active; ? = inconclusive; . = no result shown. This is a sample that favours compounds with a hit; in the whole collection about 2.7% have one here.

SMILES | Peg3 promoter | KKLEB tox | Shn3 inh set2 | TRPM1 prom inh | CF NFkB inh | HIF-2a block | HIF-2a conf | HIF-1a counter | others
CN1CCN(c2ccc(NC(=O)c3ccc([N+](=O)[O-])o3)cc2Cl)CC1 | 100* | 0 | 90* | 79* | 80* | 57* | 56* | 59*
COC(=O)c1sc(S(=O)(=O)N2CCN(c3ccccc3F)CC2)c(C(=O)OC)c1C | 18 | -1 | -7 | 10 | 0 | 3 | . | .
COc1ccc2c(c1)[nH]c(=O)c1sc3ccccc3c12 | 12 | 5 | 8 | 16 | -16 | -8 | . | .
COc1ccc(C(=O)/C=C/C(=O)N(CC(=O)NCCC(C)C)Cc2cccs2)c(O)c1 | 105* | -3 | 98* | 84* | -20 | 96* | 91* | 56*
O=C1NC[C@H](CCCCN2C[C@H](Cc3ccc(O)cc3)N(CCc3ccccc3)C(=O)C2=O)N(Cc2ccccc2)C1=O | . | . | . | . | . | 5 | . | .
Cc1cccc(C(=O)Nc2cccc(C(=O)N/N=C/c3ccncc3)c2)c1 | 2 | -16 | 7 | -26 | -2 | -2 | . | .
CN(C)c1ncnc2c1ncn2C1OC(CO)C(O)C1O (centres undefined) | 28 | -43 | 96* | 42 | 46 | 52* | 26 | 42
NS(=O)(=O)c1ccc(Sc2nc3ccccc3s2)c([N+](=O)[O-])c1 | 37 | -53* | . | -8 | 82* | 16 | . | . | Mdm2-MdmX confirm=97*
O=C(Nc1ccccc1)c1c(F)c(F)c(F)c(F)c1F | -21 | -8 | -2 | 11 | 6 | 9 | . | .
COC(=O)c1cc(=O)n(Cc2ccc3c(c2)OCO3)c(=Nc2ccccc2)s1 | 17 | 1 | 8 | . | 16 | 16 | . | .
O=C1C(=O)c2ccc(-c3ccccc3)cc2-c2ccccc21 | 101* | -100* | 96* | 104* | 102* | 93* | . | . | Mdm2-MdmX confirm=103*
Cc1cccc(C(=O)Nc2ccc(C(=O)/C=C/c3ccncc3)cc2)c1 | 102* | 5 | 85 | 55 | 24 | 88* | -77 | 105*
CCOC(=O)C1CCN(Cc2cc(=O)oc3c(C)c(C)ccc23)CC1 | 20 | -4 | 18 | 2 | 10 | 57* | 78* | 25
CC(=O)c1cn(CC(=O)Nc2ccccc2Cl)c2ccccc12 | 20 | -16 | 79 | 14 | 15 | 24 | . | .
Cn1nnnc1Sc1ncnc2scc(-c3cccs3)c12 | . | . | 28 | 88* | . | . | . | . | Mdm2-MdmX confirm=103*
COc1cccc(/C=C2\SC(=S)N(CCC(=O)N3CCCCC3CCO)C2=O)c1 (centres undefined) | 43 | -16 | -53 | -5 | 31 | 31 | . | .
CCc1nc(SCC(=O)N2c3ccccc3CC2C)c2c(C)c(C)sc2n1 (centres undefined) | 6 | 7 | 25 | 8 | -9 | 15 | . | . | Mdm2-MdmX confirm=101*
N#Cc1c(N2CCCC(O)C2)nc(N)c2c(N)nc3c(c12)CC(=O)N3C12CC3CC(CC(C3)C1)C2 (centres undefined) | 41 | -4 | 7 | 6 | 58* | 36 | . | . | Mdm2-MdmX confirm=91*
Cc1nc2c(-c3ccc(F)cc3)c(C)nn2c(C)c1CCC(=O)Nc1ccccc1 | 22 | -8 | 1 | -6 | 14 | 25 | . | .
COc1nn(-c2ccccc2)c(=O)c(Cl)c1Cl | 105* | -66* | 2 | 84* | 91* | 93* | 65* | 106*
CCCn1nc(C(=O)Nc2nnc(C3CC3)s2)c2ccccc2c1=O | 8 | -9 | 3 | 0 | 7 | 19 | . | .
CCOc1ccc(CNC(=O)C2CCN(c3nnc(C)c4c(C)n(-c5ccc(C)cc5)nc34)CC2)cc1 | 101* | -2 | 61 | 95* | -58 | 69* | 8 | 32
O=C(c1cccc(C(F)(F)F)c1)C1CCCN(C(=O)/C=C/c2cnc[nH]2)C1 (centres undefined) | 26 | 24 | -6 | -6 | -34 | 1 | . | .
CC1(C(=O)NS(=O)(=O)c2cccc(Cl)c2)CCN1C(=O)Cc1ccc(Cl)cc1Cl (centres undefined) | -9 | -9 | 1 | . | 16 | 14 | . | .
O=C(O)c1ccc(CS(=O)(=O)c2c(Cl)cccc2Cl)o1 | 4 | 3 | -4 | -4 | 0 | 22 | . | .
SMILES | Peg3 promoter | KKLEB tox | Shn3 inh set2 | TRPM1 prom inh | CF NFkB inh | HIF-2a block | HIF-2a conf | HIF-1a counter | others
O=C1Nc2cccnc2N(C(=O)CCl)c2ccccc21 | 63* | -1 | 18 | 43 | 6 | 42* | 9 | 5
CC(C)(C)c1ccc(/C=C(\c2nc3ccccc3[nH]2)S(=O)(=O)c2ccccc2)cc1 | 104* | -70* | 94* | 91* | 94* | 95* | 97* | 108* | Mdm2-MdmX confirm=103*
CC(C)c1c(C(=O)Nc2ccccc2)c(-c2ccccc2)c(-c2ccc(F)cc2)n1CC[C@@H](O)C[C@@H](O)CC(=O)O | 19 | -14 | 53 | . | 17 | 40* | 27 | -34
Cc1ccc(S(=O)(=O)NC(=O)NCCCN2CCOCC2)cc1 | -1 | 12 | -24 | -4 | -7 | 13 | . | .
COc1ccccc1CCC(=O)OCC(=O)NC1CC1 | -7 | 20 | 7 | 2 | -12 | 4 | . | .
O=C(c1ccccc1)c1ccc(NCCCn2ccnc2)c([N+](=O)[O-])c1 | -7 | -2 | 76 | 4 | -8 | -35 | . | .
O=C(Nc1ccc(Cl)c(Cl)c1)C1C2C=CC3(O2)C1C(=O)N(CCN1CCCCC1)C3C(=O)NC1CCCCC1 (centres undefined) | 11 | -5 | 1 | -9 | 7 | -10 | . | .
CC(C)c1ccc(O)c(NC(=S)NC(=O)CCc2ccccc2)c1 | -4 | -4 | 18 | -14 | 24 | -31 | . | .
CC(C)=CCOc1ccc([C@@H]2COc3c(ccc4c3C=CC(C)(C)O4)C2)c(O)c1 | 49 | 0 | 67 | 10 | 4 | 61* | -26 | 100*
CCCCC(c1nnnn1C(C)C)N1CCN(C(=O)c2ccco2)CC1 (centres undefined) | 6 | -2 | -24 | 5 | -5 | 2 | . | .
O=C(Nc1ccc(S(=O)(=O)N2CCOCC2)cc1)c1ccc([N+](=O)[O-])o1 | 101* | -4 | 27 | 47 | 78* | 67* | 36 | 78*
